Test results reported in PubChem BioAssay (Tox21).
Active and inactive are the calls of the source. Calls come from the whole dose curve.

Test: qHTS assay to identify small molecule agonists of the estrogen related receptor (ERR) signaling pathway from Tox21 library (AID 1224849); note: nearly all actives have a fitted effect of over 15% in size
Conditions: ERR reporter cell line, ONE-Glo luciferase, 18 h; at 92.4 µM (top of the series) unless noted
Text: National Center for Advancing Translational Sciences [NCATS]
NIH Chemical Genomics Center [NCGC]
U.S. Environmental Protection Agency [EPA]
National Institutes of Environmental Health Sciences [NIEHS]
National Toxicology Program [NTP]
Estrogen related receptors (ERRs), the first orphan nuclear receptors discovered, play an important role in the control of cellular energy metabolism. ERRs are required for high-energy production in response to the environmental challenges. ERR-alpha was also identified as an adverse marker for breast cancer progression; ERR-alpha-positive tumors have a poor prognosis. To screen and to identify environmental compounds that perturb the ERR signaling pathways could provide valuable information for potential therapeutic or preventive measures in the treatment of metabolic disease. For identifying ERR agonists, ERR cell line (provided by NTP) has been used to screen Tox21 10K library.
The ERR cells were dispensed at 2,000 cells/5 ul/well in 1536-well white plates using a Multidrop dispenser. After the assay plates were incubated at a 37 C/5% CO2 incubator for 6 hours, 23 nL of compounds dissolved in DMSO, positive and negative controls or DMSO only was transferred to the assay plate by a pin tool. The plates were incubated at 37 C for 18 hours. 4 ul/well of One-Glo reagent was added into the assay plates using a Flying Reagent Dispenser. After 30-minute incubation at room temperature, the luminescence intensity in the plates was measured using a ViewLux plate reader.
% is set by controls: 0 for no effect and ±100 for the full control effect.

Compound	activity change, positive = activation
COc1ccc(C=O)cc1O	2.88% (inactive)
CCC1(c2ccccc2)C(=O)N(COC)C(=O)N(COC)C1=O	4.72% [at 42.5 µM] (inactive)
CC[C@@H](CO)NC(=O)[C@@H]1C=C2c3cccc4c3c(cn4C)C[C@H]2N(C)C1	0.637% [at 42.5 µM] (inactive)
CCC(C)C(C)(COC(N)=O)COC(N)=O (stereo not given)	1.95% [at 42.5 µM] (inactive)
O=c1[nH]c2ccccc2o1	-3.64% (inactive)
C[C@H](CN1CCOCC1)C(C(=O)N1CCCC1)(c1ccccc1)c1ccccc1	-33.1% (inactive)
Oc1ccc(Cc2ccc(O)cc2)cc1	5.91% (inactive)
Cl/C=C/CCl	5.39% (inactive)
CCN[C@@H](C)Cc1ccccc1	9.72% (inactive)
COP(=O)(OC)O/C(C)=C/C(=O)N(C)C	-0.44% (inactive)
COc1ccc(CN2CCNCC2)c(OC)c1OC	-10% [at 42.5 µM] (inactive)
CCN(CCO)CCn1c(Cc2ccccc2)nc2c1c(=O)n(C)c(=O)n2C	-1.48% [at 42.5 µM] (inactive)
C#CCOC(=O)/C=C(C)/C=C/CC(C)CCCC(C)C (stereo not given)	0.281% (inactive)
c1ccc2c(c1)CCNC2	-19.6% (inactive)
C=C1CC[C@@]2(O)[C@H]3Cc4ccc(O)c5c4[C@@]2(CCN3CC2CC2)[C@H]1O5	8.21% [at 42.5 µM] (inactive)
CCC(CC)(CNC(=O)CCCO)c1cccc(OC)c1	4.37% [at 42.5 µM] (inactive)
Clc1nc(Cl)nc(Nc2ccccc2Cl)n1	2.23% (inactive)
CCCOC(=O)c1cncn1C(C)c1ccccc1 (stereo not given)	0.709% [at 42.5 µM] (inactive)
C=CC(=O)OCCN(C)C	3.26% (inactive)
CC1NCCOC1c1ccccc1 (stereo not given)	0.163% [at 42.5 µM] (inactive)

Compound	activity change, positive = activation
COC[C@@H](NC(C)=O)C(=O)NCc1ccccc1	4.5% [at 42.5 µM] (inactive)
COC(=O)c1ccccc1CS(=O)(=O)NC(=O)Nc1nc(OC)cc(OC)n1	-0.138% (inactive)
CCC(=O)c1ccc(Cl)cc1	6.34% (inactive)
CC(Cl)(Cl)Cl	4% (inactive)
Cc1ccc2c(c1)C1CN(C)CCC1N2 (stereo not given)	6.1% [at 19 µM] (inactive)
COc1cc(CC(C)N)cc(OC)c1OC (stereo not given)	12.1% (inactive)
CC(C)c1ccc(O)cc1	-0.432% (inactive)
O=C(O)C(Br)(Br)Br	0.595% (inactive)
CC(=O)OCC1=C(C(=O)O)N2C(=O)[C@@H](N)[C@H]2SC1	9.57% [at 19 µM] (inactive)
CCCCS(=O)(=O)Cl	-4.82% (inactive)
CCCN1CCC[C@@H]2Cc3nc(N)ncc3C[C@H]21	3.55% [at 42.5 µM] (inactive)
CCN(CC)C1CCCCC1	0.2% (inactive)
C#CC(C)(C)O	-2.81% (inactive)
CC(C)(N)Cc1ccccc1Cl	-8.42% [at 42.5 µM] (inactive)
O=C(Cl)OCc1ccccc1	6.05% (inactive)
CCCCCCC1CCOC1=O (stereo not given)	0.0938% (inactive)
Cn1c(CCCC(=O)O)nc2cc(N(CCCl)CCCl)ccc21	-8.11% [at 42.5 µM] (inactive)
Cc1ccc(-c2nc3ccc(C)cn3c2CC(=O)N(C)C)cc1	37.3% [at 42.5 µM] (active)
CC1=C2[C@H]3OC(=O)[C@@H](C)[C@@H]3CC[C@@]2(C)C=CC1=O	5.47% [at 42.5 µM] (inactive)
Oc1ccc2c3c1O[C@H]1[C@@H](O)C=C[C@H]4[C@@H](C2)NCC[C@@]341	-18.1% (inactive)
